Measurements published in PubChem BioAssay (NCATS).
Records with an inconclusive call do not appear. Where a call stands in place of a potency, no number is given. The source made the active and inactive calls. Calls come from the whole dose curve; as a rule, active = well fitted curve in the direction sought with a large enough effect; inconclusive = small, poorly fitted or top-dose-only effect, or another doubt; inactive = no such curve, though single readings can be large; an effect the other way counts as inactive or inconclusive. Residues, ends and D or L forms follow the SMILES beside them. *: point of attachment. Cbz = O=C(OCc1ccccc1)*

Tests used:
[1] = qHTS Assay for Identification of Small Molecule Agonists for Thrombopoietin (TPO) Signaling Pathway (AID 917); conditions: TPO signaling pathway reporter cells, agonist qHTS, stimulated with TPO at its EC50; series mostly up to 38.5 µM
Outline: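 We measured Glycoprotein IIb promoter–luciferase output in IL-3-starved Ba/F3 murine cells expressing the human TPO receptor after 24 hrs at 37 C with compounds and 26 pM TPO.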

[2] = molecular target: Muscarinic acetylcholine receptor M1 (Rattus norvegicus) (UniProt P08482); experiment: qHTS Assay for Antagonists of Acetylcholine Muscarinic M1 Receptor: Kinetic Measurement of Intracellular Calcium Response (AID 943); conditions: M1-expressing cells, kinetic intracellular calcium fluorescence; series mostly up to 35.3 µM; note: nearly all actives have a fitted effect of over 75% in size; note: potency is the fitted concentration of half-maximal effect
Outline: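 CHO cells expressing rat M1 receptor, Fluo-4 loaded, preincubated 10 min with compound, then stimulated with EC80 carbachol (100 nM final). Kinetic calcium fluorescence over 4 min; response taken as peak over basal signal.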

[3] = Confirmation and Secondary Assay for Modulators of Hemoglobin Beta Chain Splicing at IVS2 654 locus (AID 910); conditions: HeLa EGFP-654 splicing reporter, GFP fluorescence, 48 h; series mostly up to 46.1 µM;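 note: per-well total GFP intensity by laser scanning cytometry after 2-day treatment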;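 note: potency is the fitted concentration of half-maximal effect; potency of activators that raise GFP signal by restoring correct splicing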
Outline: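 HeLa cells stably carrying EGFP interrupted by mutant beta-globin IVS2-654 intron (CMV-driven) were treated with compound for 2 days at 37C; corrected splicing was scored as total peak GFP intensity per well (488 nm excitation, 500-520 nm emission).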

[4] = Confirmation and Secondary Assay for Modulators of Hemoglobin Beta Chain Splicing at IVS2 705 locus (AID 930); conditions: HeLa EGFP-705 splicing reporter, GFP fluorescence, 48 h; series mostly up to 46.1 µM;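 note: HeLa cells stably expressing the EGFP-705 splicing reporter; GFP fluorescence per well restored by corrected splicing of the IVS2-705 intron in EGFP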
Outline: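 Stable HeLa line with EGFP disrupted by mutant beta-globin intron 2 (705). Overnight attachment, then 2 days of compound at 37C, 5% CO2. Signal: peak GFP intensity summed over objects 5-250 µm.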

[5] = molecular target: Muscarinic acetylcholine receptor M1 (Rattus norvegicus) (UniProt P08482); experiment: qHTS Assay for Antagonists of Acetylcholine Muscarinic M1 Receptor: Measurement of IP-One Response (AID 944); conditions: CHO-M1 cells, IP-One HTRF, antagonist mode; series mostly up to 46.1 µM; note: nearly all actives have a fitted effect of over 75% in size
Outline: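 CHO cells stably expressing rat M1, pretreated 10 min with compound, then stimulated 30 min with carbachol at EC80 (200 nM) in LiCl-containing buffer pH 7.4; IP1 accumulation read by HTRF competition (665/620 nm).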

[6] = qHTS Assay for Identification of Small Molecule Antagonists for Thrombopoietin (TPO) Signaling Pathway (AID 918); conditions: TPO-dependent cell signaling reporter, antagonist mode; note: potency is the fitted concentration of half-maximal effect; nearly all actives have a fitted effect of over 60% in size
Outline: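 Murine Ba/F3 cells expressing human TPO receptor and a Glycoprotein IIb promoter-luciferase reporter, IL-3-starved overnight, treated with compound plus TPO at EC50 (26 pM final). After 24 h at 37 C, luminescence read to detect inhibitors.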

Chain of Muscarinic acetylcholine receptor M1 (Rattus norvegicus) (P08482 whole entry, looked up): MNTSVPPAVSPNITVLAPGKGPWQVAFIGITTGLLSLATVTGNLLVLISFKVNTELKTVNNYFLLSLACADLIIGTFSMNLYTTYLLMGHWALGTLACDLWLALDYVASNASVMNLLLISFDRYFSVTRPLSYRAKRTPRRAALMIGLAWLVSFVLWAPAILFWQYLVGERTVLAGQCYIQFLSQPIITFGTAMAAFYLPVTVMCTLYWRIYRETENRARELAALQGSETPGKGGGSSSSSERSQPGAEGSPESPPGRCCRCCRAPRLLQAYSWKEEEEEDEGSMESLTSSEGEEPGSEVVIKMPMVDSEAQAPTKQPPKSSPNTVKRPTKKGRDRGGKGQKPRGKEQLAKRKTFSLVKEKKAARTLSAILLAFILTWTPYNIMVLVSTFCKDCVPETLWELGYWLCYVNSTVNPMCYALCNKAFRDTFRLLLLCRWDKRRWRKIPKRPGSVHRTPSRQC

COC(=O)[C@H](NC(=O)c1cc(-c2ccccc2)nc2ccccc12)c1ccccc1
Potency [1]: inactive

NC(=O)CNCCC(c1ccccc1)c1ccccc1
Potency [1]: inactive | Potency [2]: inactive

Nc1ccc2c3c(cccc13)C(=O)NC2=O
Potency [1]: inactive

C[C@H](O)C(=O)C1=Nc2c(nc(N)[nH]c2=O)NC1
Potency [1]: inactive

CC(C)[C@H](NC(=O)OCc1ccccc1)C(=O)N[C@H](C=O)Cc1ccccc1 (Cbz-Val-Phe-aldehyde)
Potency [1]: inactive | Potency [2]: inactive

NC1CONC1=O (centres undefined)
Potency [3]: inactive | outcome [4]: inactive

c1ccc(CN2CCC3(CCCc4ccccc43)CC2)cc1
Potency [1]: inactive

CN1C2CCC1CC(OC(c1ccccc1)c1ccccc1)C2 (centres undefined)
Potency [3]: inactive | outcome [4]: inactive

N#C/C(=C\c1ccc(O)c(O)c1)C(=O)NCCCNC(=O)/C(C#N)=C/c1ccc(O)c(O)c1
Potency [1]: inactive | Potency [2]: inactive

CCCc1c(OCCCOc2ccc(OCC(=O)O)cc2)ccc(C(C)=O)c1O
Potency [1]: inactive

CCCn1c(=O)c2[nH]c(-c3ccc(S(=O)(=O)O)cc3)nc2n(CCC)c1=O
Potency [1]: inactive | Potency [2]: inactive

OC[C@H]1O[C@@H](n2cnc3cncnc32)[C@H](O)[C@@H]1O
Potency [3]: 1.26 µM (active) | outcome [4]: inactive

CCCCOC(=O)NS(=O)(=O)c1sc(CC(C)C)cc1-c1ccc(Cn2c(CC)nc3c(C)cc(C)nc32)cc1
Potency [5]: inactive

N[C@@H](CS(=O)O)C(=O)O
Potency [1]: inactive | Potency [2]: inactive | Potency [5]: inactive

COc1ccc(NC(=O)c2ccc(-c3ccc(-c4noc(C)n4)cc3C)cc2)cc1N1CCN(C)CC1
Potency [6]: 10 µM (active)

CCCCCCCC/C=C\CCCCCCCC(=O)NCCc1ccc(O)c(O)c1
Potency [2]: inactive | Potency [5]: inactive

CCCCCCCCCCC/C=C\C(C)(C)/C=C\CCCC(=O)O
Potency [1]: inactive | Potency [2]: inactive | Potency [5]: inactive

O=C(O)Cc1c[nH]c2ccc(O)cc12
Potency [1]: inactive | Potency [2]: inactive

CC[C@@H]1Cc2cc(O)ccc2C2=C1c1ccc(O)cc1C[C@H]2CC
Potency [2]: 12.6 µM (active)

CCCCCCCCCCCCCCC[C@H](O)[C@H](N)CO
Potency [6]: 12.6 µM (active) | Potency [2]: 8.91 µM (active) | Potency [5]: inactive

Nn1nnc2ccccc21
Potency [5]: inactive

O=C(O)Cc1ccc(O)c(O)c1
Potency [2]: inactive

NCCNS(=O)(=O)c1cccc2c(Cl)cccc12
Potency [2]: inactive | Potency [5]: inactive

COc1ccc2c(c1)c(CC(=O)O)c(C)n2Cc1ccc(Cl)cc1
Potency [1]: inactive | Potency [2]: inactive

Nc1ncnc2c1c(-c1ccc(Oc3ccccc3)cc1)cn2C1CCCC1
Potency [5]: inactive

CN1CCN(c2nc3cc(C(F)(F)F)ccc3n3cccc23)CC1
Potency [2]: inactive

COc1cc(CNC(=O)CCCCCCC(C)C)ccc1O
Potency [1]: inactive | Potency [2]: inactive | Potency [5]: inactive

Cc1ccc([N+](=O)[O-])cc1S(=O)(=O)N(C)C
Potency [1]: inactive | Potency [2]: inactive | Potency [5]: inactive

O=c1onc2n1-c1cc(Br)ccc1OC2
Potency [1]: inactive | Potency [2]: inactive | Potency [5]: inactive

O=c1[nH]c2cc(Cl)ccc2c(O)c1-c1ccc(Oc2ccccc2)cc1
Potency [1]: inactive | Potency [5]: inactive

Cc1cccc(C(=O)NCN2CCN(c3ccccc3C#N)CC2)c1
Potency [2]: inactive

Nc1nc2[nH]c(=O)cnc2c(=O)[nH]1
Potency [1]: inactive | Potency [2]: inactive | Potency [5]: inactive

O=c1oc(Cl)c(Cl)c2ccccc12
Potency [2]: inactive

COc1ccccc1N1CCN(CCN(C(=O)c2ccc(F)cc2)c2ccccn2)CC1
Potency [1]: inactive | Potency [5]: inactive

O=S(=O)(c1cccc2c(Cl)cccc12)N1CCCNCC1
Potency [1]: inactive | Potency [5]: inactive

COc1cc(/C=C(\C#N)C(=O)c2ccc(O)c(O)c2)cc(I)c1O
Potency [1]: inactive | Potency [2]: inactive

N=C(N)SCCc1cnc[nH]1
Potency [6]: 0.794 µM (active) | Potency [2]: inactive | Potency [5]: inactive

S=C(S)N1CCCC1
Potency [5]: inactive

CCN(CC)CCCCCCCCOC(=O)c1cc(OC)c(OC)c(OC)c1
Potency [2]: 2.82 µM (active)

Oc1ccc(Cn2cc[nH]c2=S)cc1
Potency [1]: inactive | Potency [2]: inactive

CC(N)=O
Potency [1]: inactive | Potency [2]: inactive | Potency [5]: inactive

Nc1ncnc2c1ncn2C1CCCC1
Potency [2]: inactive | Potency [5]: inactive

NC(N)=NC(N)=Nc1cccc(Cl)c1
Potency [5]: inactive

N[C@@H](Cc1c[nH]c2ccccc12)C(=O)O
Potency [1]: inactive | Potency [2]: inactive | Potency [5]: inactive

CCCOC(=O)c1c(-c2ccccc2)nc(CC)c(C(=O)SCC)c1CCC
Potency [1]: inactive | Potency [5]: inactive

N#C/C(=C\c1ccc(O)c(O)c1)C(=O)NCCc1ccccc1
Potency [2]: inactive
